The source of these data is ChEMBL document CHEMBL3988442, “University of Dundee, Small-Polar-MMV Screening Library” (2021).

Structures are written as SMILES. For some of these results: Entries with a potency or affinity are not part of this list.

Set-up in all cases: scale not given: direction of the effect not stated beside the values
Assay [1] deals with Protein translocase subunit SecA (Escherichia coli (strain K12)) (UniProt P10408). In words: Assay to Identify E. coli SecA ATPase Inhibitors. The class given is functional. As to conditions: 30 µM.
For assay [2], the target named is T1, Ubiquitin-activating enzyme e1, putative (Leishmania donovani (strain BPK282A1)) (UniProt E9BSI1).
T1 sequence (whole entry): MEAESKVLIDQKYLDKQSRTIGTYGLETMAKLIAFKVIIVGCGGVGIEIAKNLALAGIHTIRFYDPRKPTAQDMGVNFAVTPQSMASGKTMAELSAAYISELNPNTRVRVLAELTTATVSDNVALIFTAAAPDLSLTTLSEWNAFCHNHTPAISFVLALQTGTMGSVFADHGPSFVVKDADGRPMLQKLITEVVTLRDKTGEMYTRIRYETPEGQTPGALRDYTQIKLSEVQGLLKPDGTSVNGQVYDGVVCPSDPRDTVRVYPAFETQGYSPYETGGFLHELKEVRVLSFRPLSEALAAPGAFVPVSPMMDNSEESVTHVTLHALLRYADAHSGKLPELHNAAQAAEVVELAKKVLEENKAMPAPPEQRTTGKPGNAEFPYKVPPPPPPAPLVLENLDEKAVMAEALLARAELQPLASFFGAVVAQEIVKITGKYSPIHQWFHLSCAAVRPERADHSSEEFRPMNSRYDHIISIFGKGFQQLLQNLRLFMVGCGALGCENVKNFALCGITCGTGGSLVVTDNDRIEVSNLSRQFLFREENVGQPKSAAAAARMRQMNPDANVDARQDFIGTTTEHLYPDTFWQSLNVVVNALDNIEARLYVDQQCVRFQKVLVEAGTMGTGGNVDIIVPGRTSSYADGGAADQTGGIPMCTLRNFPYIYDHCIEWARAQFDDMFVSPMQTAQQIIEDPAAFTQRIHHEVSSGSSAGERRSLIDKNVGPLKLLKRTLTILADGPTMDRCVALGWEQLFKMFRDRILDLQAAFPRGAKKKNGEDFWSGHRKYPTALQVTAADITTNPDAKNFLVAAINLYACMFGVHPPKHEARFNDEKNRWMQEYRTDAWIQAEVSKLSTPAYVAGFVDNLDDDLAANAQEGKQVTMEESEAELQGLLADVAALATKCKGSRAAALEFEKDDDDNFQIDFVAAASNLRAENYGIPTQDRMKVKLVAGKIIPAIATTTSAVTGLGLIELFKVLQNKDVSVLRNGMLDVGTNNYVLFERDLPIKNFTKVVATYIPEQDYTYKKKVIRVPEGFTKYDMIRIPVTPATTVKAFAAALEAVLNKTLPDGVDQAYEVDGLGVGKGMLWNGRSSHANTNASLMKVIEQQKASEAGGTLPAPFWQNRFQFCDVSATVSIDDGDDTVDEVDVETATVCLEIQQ
As to the kind of experiment: Leishmania donovani Ubiquitin Activating Enzyme (LdE1). Conditions: 30 µM. The class given is functional.

Assay [3] has as its target AMP-activated protein kinase, AMPK (Homo sapiens) (UniProt P54646+O43741+P54619+Q9UGJ0+Q9Y478+Q13131+Q9UGI9). As to the kind of experiment: AMP-dependent Kinase enzyme assay. An in vitro enzyme assay that detects ADP turnover that is directly proportional to AMPK activity. This uses naive AMPK that is activated during the assay with MK-8722. It counts as functional. Conditions: 30 µM.

In assay [4] the target is Sialic acid-binding Ig-like lectin 9 (Homo sapiens) (UniProt Q9Y336). As to the kind of experiment: Hs-Siglec9 ALPHAscreen SOP 20170721. Conditions: 10 µM.
Assay [5] concerns Trypanosoma cruzi. As to the kind of experiment: Trypanosoma cruzi phosphomannomutase and mannose-1-phosphate guanylyltransferase assay. It counts as functional. As to conditions: 10 µM.
The target of assay [6] is T2, Arginase-2, mitochondrial (Homo sapiens) (UniProt P78540).
T2 sequence (whole entry): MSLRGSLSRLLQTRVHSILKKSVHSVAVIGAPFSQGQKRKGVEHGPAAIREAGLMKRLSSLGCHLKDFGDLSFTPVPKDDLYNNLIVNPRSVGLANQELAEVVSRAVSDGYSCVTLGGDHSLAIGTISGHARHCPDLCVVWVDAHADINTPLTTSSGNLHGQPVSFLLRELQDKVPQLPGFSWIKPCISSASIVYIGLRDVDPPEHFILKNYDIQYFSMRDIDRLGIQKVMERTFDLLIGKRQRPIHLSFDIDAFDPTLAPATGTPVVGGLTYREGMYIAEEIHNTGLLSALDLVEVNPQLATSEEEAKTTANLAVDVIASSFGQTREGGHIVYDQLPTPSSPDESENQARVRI
As to the kind of experiment: in vitro enzyme assay to detect the production of urea directly proportional to the activity of Arginase II. Further: in the data most compounds retested in dose-response had high values. The class given is functional. As to conditions: 33.3 µM.

For assay [7], the target named is T3, Proteasome subunit beta (Trypanosoma cruzi) (UniProt O96673).
T3 sequence (whole entry): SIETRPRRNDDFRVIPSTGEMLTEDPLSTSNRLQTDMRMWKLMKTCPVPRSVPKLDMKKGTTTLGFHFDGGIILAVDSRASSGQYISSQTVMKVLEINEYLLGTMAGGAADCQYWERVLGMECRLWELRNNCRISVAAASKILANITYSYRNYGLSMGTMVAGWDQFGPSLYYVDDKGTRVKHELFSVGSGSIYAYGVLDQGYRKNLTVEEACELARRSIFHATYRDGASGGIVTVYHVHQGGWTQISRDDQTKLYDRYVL
In words: Trypanosoma cruzi proteasome chymotrypsin-like activity (TcProtChymo) assay. Further: in the data most compounds retested in dose-response had high values. The class given is functional. As to conditions: 9.37 µM.

For assay [8], the species on record is Homo sapiens. As to the kind of experiment: To identify inhibition of the IFN signalling (Jak-Stat) pathway via expression of an eGFP reporter gene under the control of an IFN-stimulated response element (ISRE) containing MxA promoter. It counts as functional. As to conditions: 30 µM. (In general: In a reporter assay the amount or activity of a reporter protein is the signal.)

Assay [9] deals with T4, Tyrosyl-tRNA synthetase, putative (Trypanosoma cruzi (strain CL Brener)) (UniProt Q4DSP6).
T4 sequence (whole entry): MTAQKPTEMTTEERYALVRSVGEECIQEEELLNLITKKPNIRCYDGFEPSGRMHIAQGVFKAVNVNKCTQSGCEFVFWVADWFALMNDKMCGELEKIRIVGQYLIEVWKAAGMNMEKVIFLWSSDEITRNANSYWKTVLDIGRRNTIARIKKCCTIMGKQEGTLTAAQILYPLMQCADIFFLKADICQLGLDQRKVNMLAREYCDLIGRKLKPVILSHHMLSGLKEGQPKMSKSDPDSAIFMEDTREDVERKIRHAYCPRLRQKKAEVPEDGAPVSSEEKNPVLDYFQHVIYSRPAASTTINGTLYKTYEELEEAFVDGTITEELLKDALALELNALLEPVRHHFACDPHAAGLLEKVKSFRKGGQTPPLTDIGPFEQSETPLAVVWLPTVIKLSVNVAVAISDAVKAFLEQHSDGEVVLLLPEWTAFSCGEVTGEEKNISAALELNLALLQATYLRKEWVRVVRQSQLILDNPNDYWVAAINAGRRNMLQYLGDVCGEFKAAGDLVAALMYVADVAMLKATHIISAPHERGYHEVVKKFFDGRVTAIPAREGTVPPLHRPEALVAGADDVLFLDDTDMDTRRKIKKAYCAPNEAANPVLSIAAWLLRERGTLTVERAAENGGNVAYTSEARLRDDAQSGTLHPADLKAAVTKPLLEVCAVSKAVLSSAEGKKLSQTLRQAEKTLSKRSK
As to the kind of experiment: Trypanosoma cruzi tyrosyl tRNA synthetase (TcYRS) _High Tyrosine SOP. Further: in the data most compounds retested in dose-response had high values. As to conditions: 30 µM. It counts as functional.

In assay [10] the target is T4, Tyrosyl-tRNA synthetase, putative (Trypanosoma cruzi (strain CL Brener)). As to the kind of experiment: Trypanosoma cruzi tyrosyl tRNA synthetase (TcYRS) SOP. It counts as functional. Conditions: 30 µM.
Assay [11] deals with Chromo domain-containing protein 1 (Saccharomyces cerevisiae (strain ATCC 204508 / S288c) (Baker's yeast)) (UniProt P32657). In words: ScCHD-1 Enzyme Inhibition Assay. Further: in the data most compounds retested in dose-response had high values. It counts as functional. As to conditions: 30 µM.
Chromo domain-containing protein 1 (Saccharomyces cerevisiae (strain ATCC 204508 / S288c) (Baker's yeast)), sequence (P32657 whole entry, the tested form may be a part): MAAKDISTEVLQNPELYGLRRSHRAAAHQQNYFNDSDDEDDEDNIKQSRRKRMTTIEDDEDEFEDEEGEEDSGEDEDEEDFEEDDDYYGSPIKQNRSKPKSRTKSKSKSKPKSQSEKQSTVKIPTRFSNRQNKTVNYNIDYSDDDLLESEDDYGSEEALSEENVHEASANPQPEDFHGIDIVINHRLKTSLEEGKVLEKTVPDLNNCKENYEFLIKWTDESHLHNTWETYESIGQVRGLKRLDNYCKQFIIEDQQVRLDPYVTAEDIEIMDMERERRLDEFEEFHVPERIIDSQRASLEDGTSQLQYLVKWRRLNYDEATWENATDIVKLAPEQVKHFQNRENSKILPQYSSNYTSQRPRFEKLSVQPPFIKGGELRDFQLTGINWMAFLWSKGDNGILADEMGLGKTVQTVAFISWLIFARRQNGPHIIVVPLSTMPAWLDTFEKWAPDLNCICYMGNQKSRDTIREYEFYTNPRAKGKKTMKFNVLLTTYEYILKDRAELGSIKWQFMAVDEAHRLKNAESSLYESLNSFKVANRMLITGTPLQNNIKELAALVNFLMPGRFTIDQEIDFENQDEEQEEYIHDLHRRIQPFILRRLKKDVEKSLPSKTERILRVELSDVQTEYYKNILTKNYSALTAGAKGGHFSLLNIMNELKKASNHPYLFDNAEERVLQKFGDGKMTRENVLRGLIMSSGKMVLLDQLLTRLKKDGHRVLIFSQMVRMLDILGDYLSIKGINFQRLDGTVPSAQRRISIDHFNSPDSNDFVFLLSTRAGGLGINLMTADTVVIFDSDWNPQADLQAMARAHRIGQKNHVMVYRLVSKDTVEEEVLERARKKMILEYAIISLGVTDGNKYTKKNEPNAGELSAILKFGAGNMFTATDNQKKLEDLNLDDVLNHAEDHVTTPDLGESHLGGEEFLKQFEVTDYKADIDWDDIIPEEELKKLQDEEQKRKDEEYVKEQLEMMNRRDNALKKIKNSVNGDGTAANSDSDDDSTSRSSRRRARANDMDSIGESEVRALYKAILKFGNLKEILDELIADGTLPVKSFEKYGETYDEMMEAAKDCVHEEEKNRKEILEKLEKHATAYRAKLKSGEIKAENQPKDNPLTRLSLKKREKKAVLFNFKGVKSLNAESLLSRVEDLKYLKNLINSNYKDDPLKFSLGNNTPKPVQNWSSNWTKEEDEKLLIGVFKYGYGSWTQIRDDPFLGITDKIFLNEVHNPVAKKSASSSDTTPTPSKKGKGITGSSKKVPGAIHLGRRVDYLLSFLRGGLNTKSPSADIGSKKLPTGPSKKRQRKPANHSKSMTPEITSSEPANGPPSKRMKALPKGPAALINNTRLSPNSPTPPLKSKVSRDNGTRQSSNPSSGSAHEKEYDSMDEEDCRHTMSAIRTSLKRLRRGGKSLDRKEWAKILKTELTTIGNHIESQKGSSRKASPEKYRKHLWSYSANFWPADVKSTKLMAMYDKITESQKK

Sialic acid-binding Ig-like lectin 9 (Homo sapiens), sequence (Q9Y336 whole entry): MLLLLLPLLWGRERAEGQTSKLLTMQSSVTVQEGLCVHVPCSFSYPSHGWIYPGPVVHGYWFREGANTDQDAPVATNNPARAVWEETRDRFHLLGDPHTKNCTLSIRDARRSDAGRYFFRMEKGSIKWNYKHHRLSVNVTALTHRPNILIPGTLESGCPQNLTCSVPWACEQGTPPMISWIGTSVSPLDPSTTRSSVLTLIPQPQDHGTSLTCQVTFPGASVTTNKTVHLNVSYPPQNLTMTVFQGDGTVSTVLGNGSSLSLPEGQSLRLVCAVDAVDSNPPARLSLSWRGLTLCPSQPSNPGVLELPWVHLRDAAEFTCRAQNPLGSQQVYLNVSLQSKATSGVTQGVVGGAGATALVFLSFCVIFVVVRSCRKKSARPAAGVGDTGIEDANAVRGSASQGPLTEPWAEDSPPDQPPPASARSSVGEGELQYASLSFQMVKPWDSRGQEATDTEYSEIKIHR
Protein translocase subunit SecA (Escherichia coli (strain K12)), sequence (P10408 whole entry): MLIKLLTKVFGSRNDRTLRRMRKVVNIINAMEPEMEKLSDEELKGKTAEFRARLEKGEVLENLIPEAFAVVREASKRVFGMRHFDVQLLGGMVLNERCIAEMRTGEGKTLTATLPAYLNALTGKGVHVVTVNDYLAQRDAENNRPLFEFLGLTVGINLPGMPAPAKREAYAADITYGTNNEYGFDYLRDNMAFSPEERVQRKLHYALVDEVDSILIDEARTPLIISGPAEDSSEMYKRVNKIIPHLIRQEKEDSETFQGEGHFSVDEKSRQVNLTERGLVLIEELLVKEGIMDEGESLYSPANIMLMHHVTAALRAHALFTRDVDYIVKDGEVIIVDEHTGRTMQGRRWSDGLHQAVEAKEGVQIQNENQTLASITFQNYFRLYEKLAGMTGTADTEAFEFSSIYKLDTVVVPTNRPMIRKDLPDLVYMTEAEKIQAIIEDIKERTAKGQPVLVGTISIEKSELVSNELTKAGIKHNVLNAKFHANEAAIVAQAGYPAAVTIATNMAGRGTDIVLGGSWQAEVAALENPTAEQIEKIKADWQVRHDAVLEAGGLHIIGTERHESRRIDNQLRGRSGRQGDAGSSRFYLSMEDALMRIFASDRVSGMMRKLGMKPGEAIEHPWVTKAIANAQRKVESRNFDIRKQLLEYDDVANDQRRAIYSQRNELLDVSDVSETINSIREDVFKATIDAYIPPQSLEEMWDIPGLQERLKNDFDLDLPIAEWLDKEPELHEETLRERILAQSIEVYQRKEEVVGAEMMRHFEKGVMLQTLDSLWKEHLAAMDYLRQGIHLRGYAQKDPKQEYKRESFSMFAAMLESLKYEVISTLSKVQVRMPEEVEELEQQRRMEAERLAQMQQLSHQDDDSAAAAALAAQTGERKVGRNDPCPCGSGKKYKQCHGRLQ

Consider `CC(C)c1nc(CN2CCCCC2)cs1`, for which the Percent Effect in assay [1] was -4.24%; in assay [2], -5.2%; in assay [3], 15.4%; in [4], 0.118%; in assay [5], -0.686%; in [6] it was -0.632%. The Percent Effect in assay [7] was -1.54%; in [8], 47.1%; in assay [9], -2.86%; in assay [10], -2.35%; in assay [11], 0.144%.
Take `CC1c2ncc(Cn3cncn3)n2CCN1C1CCOCC1` (stereo unspecified): the Percent Effect was -4.22% in assay [1]; -2.67% in assay [2]; -5.46% in [3]; -3.4% in assay [4]; -4.83% in assay [5]; -54.3% in [6]. Further, the Percent Effect in assay [7] is 9.91%; in assay [8], 2.92%; in [9] it was 2.08%; in assay [10] it was -12.5%; in assay [11], -5.31%.
Take `Cc1cc(C)cc(NS(=O)(=O)c2cc3c(c(C(=O)O)c2)OCCO3)c1`: the Percent Effect is -4.74% in assay [1]; 6.33% in [2]; -7.57% in [3]; 3.67% in assay [4]; 0.308% in assay [5]; -5.38% in assay [6]. In addition, the Percent Effect in assay [7] is 15.4%; in assay [8] it was 2.08%; in [9], -10.4%; in assay [10], -5.06%; in assay [11], -26.1%.
With `COc1ccc(CC(=O)N2CCCC2Cn2cccn2)cc1F` (stereo unspecified), the Percent Effect is -2.59% in assay [1]; 2.63% in assay [2]; -8.2% in assay [3]; 6.06% in assay [4]; -2.52% in [5]; 1.44% in assay [6]. The Percent Effect in assay [7] is 2.12%; in assay [8] it was -12.5%; in assay [9], -0.493%; in assay [10] it was 1.24%; in assay [11], -2.17%.
Turning to `Cc1c(C2CCCN(C(=O)Cc3ccccn3)C2)n2c(nc1=O)CCC2` (stereo unspecified), the Percent Effect in assay [1] was -4%; in assay [2], 12.2%; in [3], 4.92%; in assay [4] it was -3.29%; in [5] it was -5.53%; in [6] it was 0.696%. Further, the Percent Effect in assay [7] was 15.3%; in assay [8], 14.5%; in assay [9], 6.45%; in assay [10] it was 6.49%; in [11], -11.6%.
For `CC(C)OCCCN1CCCC(c2nc3ccccc3n2C(C)C)C1` (stereo unspecified), the Percent Effect in assay [1] is -2.17%; in [2], 13.5%; in assay [3], -7.28%; in [4], -1.96%; in assay [5], 3.32%; in assay [6], 32.9%. Also, the Percent Effect in [7] came out at 15%; in [8], 22.4%; in assay [9], 9.9%; in [10], 13.4%; in assay [11] it was 6.88%.
For the molecule `C[S+]([O-])CCCNC(=O)c1cc(Br)c2c(c1)OCCO2` (stereo unspecified), the Percent Effect was -5.04% in [1]; 10.7% in [2]; -5.08% in assay [3]; 28.9% in assay [4]; 5.55% in [5]; 48.4% in [6]. Also, the Percent Effect in [7] is 2.62%; in [8], 8.03%; in assay [9] it was 2.73%; in [10] it was 13.6%; in assay [11], -7.44%.
In the case of `O=C1COC2(CCN(CC3CC3)CC2)CN1c1ccccc1`, the Percent Effect in [1] is -0.394%; in assay [2] it was 2.74%; in assay [3] it was -5.09%; in assay [4], 8.07%; in assay [5], 4.17%; in [6], -2%. The Percent Effect in [7] was 18.6%; in [8], -21.4%; in assay [9], 9.38%; in assay [10], 8.64%; in assay [11], -1.91%.
On to `CC(=O)NCCN1CCC(c2cccs2)CC1`, for which the Percent Effect is -3.79% in assay [1]; 5.48% in assay [2]; 4.81% in assay [3]; 1.43% in assay [4]; 6.27% in assay [5]; -1.36% in assay [6]. The Percent Effect in assay [7] was 17.9%; in assay [8], 3.79%; in assay [9], 2.15%; in [10] it was 10%; in assay [11], -6.86%.
With `CN(C)C(=O)CN1CCC2(CCN(Cc3nccs3)CC2)C1=O`, the Percent Effect in assay [1] is -0.585%; in assay [2] it was 10.7%; in [3], 0.545%; in assay [4], -5.07%; in [5], -9.46%; in [6] it was -60.4%. The Percent Effect in [7] was 12.5%; in assay [8], 13.1%; in [9] it was -12.5%; in assay [10] it was 5%; in assay [11], -7.73%.
Consider `CCN1CC2(CC1=O)CN(C(=O)c1ccco1)CCN(C(=O)N(C)C)C2` (stereo unspecified), for which the Percent Effect in assay [1] was -0.623%; in assay [2], 5.48%; in [3], -1.36%; in [4], 5.48%; in [5] it was -2.18%; in [6] it was -8.78%. For the same molecule, the Percent Effect in assay [7] was 12.6%; in assay [8], 6.21%; in [9], 6.25%; in assay [10] it was 1.24%; in assay [11], -1.51%.
